Assay outcomes from PubChem.
Shown is part of a subset that was picked to be rich in hits.
Shiga inhibitor: inhibitors of Shiga toxin in Vero cells. 290,000 compounds, 9.2% hits. Vero cells, Shiga toxin protein synthesis inhibition reporter. inhibition, % at 38.7 µM; in the data active = inhibition mostly above about 28%, no sharp cut-off; inactive = mostly below about 43%
Vaccinia mCherry: vaccinia inhibition (mCherry reporter); Vaccinia virus mCherry reporter infection, fluorescence; Potency, µM (doses to about 36.5 µM), hits mostly inhibitors; 310,000 compounds, 0.63% hits; calls by dose curve; tested in A549 cells; note: nearly all actives have a fitted effect of over 35% in size
Lassa entry inh: blocks Lassa virus binding to or entry into cells; Potency, µM (highest dose often 37.9 µM), most hits filed as inhibitors; 300,000 compounds, 1.2% hits; Lassa virus pseudotype entry inhibition, cell reporter; calls by dose curve; tested in HEK293 cells; note: nearly all actives have a fitted effect of over 50% in size
CHX counter: counter-screen hit for Shiga toxin inhibitors, cycloheximide; 300,000 compounds, 12% hits; max response, %; cell reporter, cycloheximide protein synthesis inhibition counterscreen; AID 2314; in the data active = max response mostly above about 13%, no sharp cut-off; inactive = mostly below about 14%; note: read at 38.3 µM for the half of the compounds with a filed dose
MARV entry inh: blocks Marburg virus binding to or entry into cells. 300,000 compounds, 1.8% hits. Potency, µM (titrated, usually from 37.8 µM), actives largely listed as inhibitors. AID 540276. Marburg virus pseudotyped entry inhibition, cell reporter; calls by dose curve; tested in HEK293 cells
Vaccinia Venus: vaccinia inhibition (Venus reporter) | Vaccinia virus Venus reporter expression, fluorescence | Potency, µM (titrated, usually from 36.5 µM), hits mostly inhibitors | 330,000 compounds, 0.46% hits | AID 720580; calls by dose curve; tested in A549 cells; note: nearly all actives have a fitted effect of over 30% in size
Of the large screens only hits and unclear results are named; the others gave an inactive call.

COc1ccccc1NC(=O)C(=O)NCC1COc2ccccc2O1 (stereo unspecified)	CHX counter 23
CCc1cccc(NC(=O)CCS(=O)(=O)c2cc(Br)cc3c2N(C(C)=O)CC3)c1	none (no result: Shiga inhibitor, CHX counter)
O=C(c1ccccc1)n1ccn(-c2ccccc2)c1=S	none (no result: Vaccinia mCherry, Vaccinia Venus)
COc1ccc(NC(=O)Nc2cccc3c2O[C@@H](CN(C)CC2CCCCC2)[C@@H](C)CN([C@H](C)CO)C3=O)cc1	Vaccinia Venus inconclusive (no result: Shiga inhibitor, Lassa entry inh, CHX counter, MARV entry inh)
O=C(N/N=C/C=C/c1ccco1)c1ccccc1Cl	MARV entry inh inconclusive
CC(C)CNC(=O)/C=C/c1cccs1	CHX counter 18.6
CC(=O)c1cccc(NC(=S)N2CCN(S(=O)(=O)c3ccc(F)cc3)CC2)c1	CHX counter 19.2
CN1CCN(c2ccccc2NC(=O)c2cccs2)CC1	MARV entry inh inconclusive
Cc1cccc2sc(NNC(=O)c3ccc(S(=O)(=O)N4CC(C)CC(C)C4)cc3)nc12 (stereo unspecified)	Vaccinia mCherry 28µM, Lassa entry inh inconclusive, MARV entry inh inconclusive, Vaccinia Venus inconclusive
CC(C)CN1C(=O)c2ccc(NC(=O)C3CC3)cc2C1=O	none
Cc1c(C(N)=O)sc(N)c1C(=O)OC(C)C	none (no result: Vaccinia mCherry, Vaccinia Venus)
C/C(=N\NC(=O)CSCc1ccccc1Cl)c1cc(O)ccc1O	Shiga inhibitor 40, CHX counter 23 (no result: Vaccinia mCherry, Lassa entry inh, MARV entry inh, Vaccinia Venus)
Cc1cc(N/N=C/c2ccc(O)cc2O)nc(-c2ccccc2O)n1	Shiga inhibitor active, Vaccinia mCherry 2.8µM, Lassa entry inh inconclusive, CHX counter 59, MARV entry inh inconclusive, Vaccinia Venus 6.3µM
CCn1nc(C)c(Br)c1-c1nc(CS(=O)(=O)c2ccsc2)no1	CHX counter 28 (no result: Vaccinia mCherry, Lassa entry inh, MARV entry inh, Vaccinia Venus)
CCOC(=O)c1scc(-c2ccc(C)cc2)c1S(=O)(=O)Nc1cc(Cl)ccc1OC	Lassa entry inh inconclusive (no result: Shiga inhibitor, CHX counter, MARV entry inh)
C=CCn1cccc(C(=O)Nc2ccc(OC)c(OC)c2)c1=O	none
O=C(COc1ccc2ccc(=O)oc2c1)Nc1c(Cl)cccc1C(F)(F)F	none
CCC(=O)N1CCc2cc(S(=O)(=O)Nc3ccc4c(c3)OCCO4)ccc21	MARV entry inh 7.94µM, Vaccinia Venus inconclusive
COc1cccc(NC(=O)Nc2cc(C)on2)c1	CHX counter 23 (no result: Shiga inhibitor, Vaccinia mCherry, Lassa entry inh, MARV entry inh, Vaccinia Venus)
c1ccc2c(c1)NCCS2	Shiga inhibitor 80, CHX counter 47, MARV entry inh inconclusive
O=C(CSc1n[nH]c(Cc2ccccc2)n1)Nc1ccccc1Br	MARV entry inh inconclusive (no result: Lassa entry inh)
CCN1CCN(c2ccc(NC(=O)c3ccccc3F)cc2Cl)CC1	Shiga inhibitor 115, CHX counter 19, MARV entry inh inconclusive
O=C(NNC(=S)Nc1ccccc1C(F)(F)F)c1cccnc1	CHX counter 10.5
O=C(O)CCCNc1cc(N2CCC3(CC2)OCCO3)c2noc3c2c1C(=O)c1ccccc1-3	Shiga inhibitor 54, CHX counter 24 (no result: Vaccinia mCherry, Lassa entry inh, Vaccinia Venus)
Fc1ccc(-c2cc(C(F)(F)C(F)F)[nH]n2)cc1	Shiga inhibitor 65, CHX counter 27
O=C(/C=C/c1cccs1)N1CCc2ccccc21	Lassa entry inh inconclusive, CHX counter 27, MARV entry inh 8.2µM
CCOC1=C2CN(S(=O)(=O)c3ccc(C)cc3)C(c3cccc(Cl)c3)CC2N(S(=O)(=O)c2ccc(Cl)cc2)C(c2ccccc2)C1 (stereo unspecified)	none (no result: Shiga inhibitor, Lassa entry inh, CHX counter, MARV entry inh)
CC(=O)c1cnc2c(-c3ccc(Cl)cc3)cnn2c1C	Shiga inhibitor 39.5, Lassa entry inh inconclusive, MARV entry inh inconclusive
CCOc1ccc(NC(=O)CN(C)C(=O)C2CCCO2)cc1OCC (stereo unspecified)	none (no result: Shiga inhibitor, CHX counter)
OC(c1ccccc1)c1nc(-c2csc3ccccc23)cs1 (stereo unspecified)	none (no result: Shiga inhibitor, Lassa entry inh, CHX counter, MARV entry inh)
CC[C@H](C)[C@H](NC(=O)[C@H](C)NC(=O)[C@H](Cc1cnc[nH]1)NC(=O)[C@@H]1CCCN1C(=O)CNC(=O)[C@H](CC(C)C)NC(=O)[C@H](CC(C)C)NC(=O)[C@H](Cc1ccc(O)cc1)NC(=O)CNC(=O)[C@H](C)NC(=O)[C@H](CO)NC(=O)[C@H](CC(N)=O)NC(=O)[C@H](CC(C)C)NC(=O)[C@@H](NC(=O)[C@H](Cc1c[nH]c2ccccc12)NC(=O)CN)[C@@H](C)O)C(=O)N[C@@H](CC(=O)O)C(=O)N[C@@H](CC(N)=O)C(=O)N[C@@H](Cc1cnc[nH]1)C(=O)N[C@@H](CCCNC(=N)N)C(=O)N[C@@H](CO)C(=O)N[C@@H](Cc1ccccc1)C(=O)N[C@@H](CO)C(=O)N[C@@H](CC(=O)O)C(=O)N[C@@H](CCCCN)C(=O)N[C@@H](Cc1cnc[nH]1)C(=O)NCC(=O)N[C@@H](CC(C)C)C(=O)N[C@H](C(N)=O)[C@@H](C)O	none (no result: Vaccinia mCherry, Lassa entry inh, MARV entry inh, Vaccinia Venus)
O=C(NCCc1nc2ccccc2[nH]1)c1ccc(Br)o1	none
O=C(Cc1cccs1)NCc1ccco1	none
COc1ccc(-c2cc(C(F)(F)F)nc(SCC(=O)N3CCCCC3)n2)cc1	none (no result: Shiga inhibitor, CHX counter)
COc1ccc(C2Nc3ccccc3C(=O)N2c2ccc(F)cc2)cc1CSc1ccccn1 (stereo unspecified)	CHX counter 14.9, MARV entry inh inconclusive
OCC1CCCN(c2nc3cc4c(cc3cc2CNCc2cccc(C(F)(F)F)c2)OCO4)C1 (stereo unspecified)	none (no result: Shiga inhibitor, Lassa entry inh, CHX counter, MARV entry inh)
O=C(Nc1nnc(-c2ccccc2Cl)o1)c1cccnc1	Shiga inhibitor 58, Lassa entry inh inconclusive, CHX counter 19 (no result: Vaccinia mCherry, Vaccinia Venus)
Cc1ccc(C(=O)NC2CCCc3c2cnn3-c2ccc(F)cc2F)cn1 (stereo unspecified)	none (no result: Vaccinia mCherry, Lassa entry inh, MARV entry inh, Vaccinia Venus)
COc1cc(/C=N/NC(=O)NC2CCCCC2)ccc1O	Shiga inhibitor 43, Vaccinia mCherry inconclusive, Lassa entry inh inconclusive, CHX counter 14
CC(C)(C)c1csc(CS(=O)(=O)c2ccccn2)n1	Shiga inhibitor 88.5, CHX counter 23.6 (no result: Vaccinia mCherry, Lassa entry inh, MARV entry inh, Vaccinia Venus)
CCC(C)(C)NC(=O)C(c1ccc(F)cc1)N(Cc1ccc(OC)cc1)C(=O)c1cnccn1 (stereo unspecified)	Shiga inhibitor 60, CHX counter 31
CN(C)c1ccnc(Oc2ccc(C(C)(C)C)cc2)c1C#N	Shiga inhibitor 73, Lassa entry inh inconclusive, CHX counter 37, MARV entry inh inconclusive
Fc1ccc(/C=N/N2CCN(Cc3ccccc3)CC2)cc1	Shiga inhibitor 62, CHX counter 20, MARV entry inh inconclusive
O=C(C=Cc1ccco1)c1ccco1	none (no result: Shiga inhibitor, CHX counter)
O=C(O)c1ccc(-n2cccn2)c([N+](=O)[O-])c1	Lassa entry inh inconclusive, MARV entry inh inconclusive
Cc1ccc(S(=O)(=O)N(C)CCCN(C)c2nc(-c3cccs3)nc3ccccc23)cc1	none (no result: Shiga inhibitor, Lassa entry inh, CHX counter, MARV entry inh)
O=S(=O)(N/N=C/c1ccc2c(c1)OCO2)c1ccc(Br)cc1	none (no result: Vaccinia mCherry, Lassa entry inh, MARV entry inh, Vaccinia Venus)
CCNS(=O)(=O)c1ccc(NC(=O)Nc2ccc3c(c2)OCO3)cc1	CHX counter 30 (no result: Vaccinia mCherry, Lassa entry inh, MARV entry inh, Vaccinia Venus)
CCOC(=O)N1CCN(S(=O)(=O)c2ccc(C(=O)N(CCCN(C)C)c3nc4c(F)cc(F)cc4s3)cc2)CC1	Lassa entry inh inconclusive (no result: Shiga inhibitor, CHX counter)
CCCOc1ccc(/C=N/NC(=O)c2ccc3c(c2)OCO3)c(OCCC)c1	none
O=C1c2ccccc2NC(c2cccc([N+](=O)[O-])c2)N1CCc1ccccc1 (stereo unspecified)	Shiga inhibitor 73.8, Vaccinia mCherry inconclusive, Lassa entry inh inconclusive, CHX counter 44.0, MARV entry inh inconclusive
COc1ccc(C2Nc3ccccc3C(=O)N2c2ccccc2)cc1COc1ccccn1 (stereo unspecified)	none
O=C(CNS(=O)(=O)c1ccccc1)Nc1cccc([N+](=O)[O-])c1	none (no result: Vaccinia mCherry, Lassa entry inh, MARV entry inh, Vaccinia Venus)
COC1=C(C)C(=O)C2=C(C1=O)C1C3CC4=C(C(=O)C(OC)=C(C)C4=O)C(CNC(=O)C(C)=O)N3C(C#N)C(C2)N1C (stereo unspecified)	Vaccinia mCherry inconclusive, Lassa entry inh inconclusive, MARV entry inh inconclusive, Vaccinia Venus 1µM (no result: Shiga inhibitor, CHX counter)
Cc1cc(O)c(C(=O)/C=C/c2cccc([N+](=O)[O-])c2)c(=O)o1	MARV entry inh inconclusive
COc1ccc(C(=O)Nc2ccc3c(c2)nc(CCNC(C)=O)n3C)cc1	MARV entry inh inconclusive (no result: Vaccinia mCherry, Vaccinia Venus)
Cc1cccc(C(=O)NNC(=O)c2ccc(NC(=O)C(C)(C)C)cc2)c1	Shiga inhibitor 39, CHX counter 30 (no result: Vaccinia mCherry, Lassa entry inh, MARV entry inh, Vaccinia Venus)
COc1cc(OC)c(NC2=CC(=O)C(=O)c3ccccc32)cc1Cl	Vaccinia mCherry 0.891µM, Vaccinia Venus 3.16µM (no result: Lassa entry inh, MARV entry inh)
